Reference: PubChem BioAssay AID1117319 (Southern Research Institute, 2015)
Several values for one entry are separate records, joined by “and”; a condition that tells them apart may be missing. Identical values can stand only once. Screen size: about 260,000 compounds; about 1,500 (0.58%) were called active. Inconclusive results (about 5%) are left out.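 The calls were made as follows: active = inhibition above a set limit at one or more doses, reproduced on every date tested; inconclusive = results disagree between test dates, or hit never tested in dose response; inactive = the rest.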 The list is a sample of the results. Potency and affinity values are given separately.

molecular target: Virion infectivity factor (Human immunodeficiency virus type 1 group M subtype B (isolate BH10)) + Virion infectivity factor (Human immunodeficiency virus type 1 group M subtype B (isolate BRU/LAI)) + Virion infectivity factor (Human immunodeficiency virus type 1 group M subtype B (isolate PCV12)) + Virion infectivity factor (Human immunodeficiency virus type 1 group M subtype B (isolate HXB2)) + DNA dC->dU-editing enzyme APOBEC-3G (Homo sapiens) (UniProt P69720+P69721+P69722+P69723+Q9HC16); experiment: inhibitors of Vif binding to APOBEC3G peptide, primary screen, biochemical, TR-FRET, GST-Vif 1-94, biotin-A3G peptide, dose response retest (AID 1117319); conditions: active compounds read high;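 also: Vif residues 1-94 fused to GST binding biotinylated APOBEC3G peptide 110-148; 0% = full assay without inhibitor and 100% = GST in place of GST-Vif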

inhibition, inactive:
Cc1cc(C(=O)O)ccc1N/C=C1\CCCC(C)C1=O (stereo not drawn) 10.9%
CCOC(=O)c1ccc(N/C=C2/CCCC(C)C2=O)cc1 (stereo not drawn) 1.6%
CC1CCC/C(=C\Nc2ccc(C(=O)O)cc2)C1=O (stereo not drawn) 4.93%
CC1CCC/C(=C\Nc2ccccc2C(=O)O)C1=O (stereo not drawn) 5.74%
Cc1ccc(C(=O)NCCc2csc(-c3cccnc3)n2)cc1 3.26%
O=C(CCC(=O)NNC(=O)c1ccc([N+](=O)[O-])cc1)NCc1ccccc1 6.94%
O=C(NCCO)c1cc2ccccc2cc1O 2.23% and 6.09%
CCCCCCCCSC1=CC(=O)C(OC)=C(OC)C1=O 31.4%
COC1=CC(=O)C(OC)=C(OC)C1=O 5.9%
CSCCC(NC(=O)c1ccco1)C(=O)NCCc1ccc(Cl)cc1 (stereo not drawn) -15.8%
CC(=O)c1ccccc1NS(=O)(=O)c1ccccc1Cl -6.08%
COC(=O)COc1ccc2c(c1)O/C(=C\c1ccco1)C2=O 24%
CCN(CC)C(=O)Oc1ccc2c(c1)O/C(=C\c1ccco1)C2=O 12.6%
CC(C)Nc1nc2cccnc2s1 -0.88%
O=C(Nc1ccc(NC(=O)c2cccs2)cc1)c1ccc2c(c1)OCCO2 3.57%
COc1ccc(N2CCN(C(=O)CCc3c[nH]c4ccccc34)CC2)cc1 3.01%
O=C(CCc1c[nH]c2ccccc12)N1CCN(c2ccc(F)cc2)CC1 -3.01%
O=C(/C=C/c1ccccc1Cl)N(Cc1ccc(Cl)cc1)C1CCS(=O)(=O)C1 (stereo not drawn) 23.6%
CCC(C)c1ccccc1NC(=O)c1cccnc1 (stereo not drawn) -3.72%
Cc1cc(Cl)c(S(=O)(=O)N2CCCC2)cc1OCC(=O)NC1CCCCC1 -1.25%
Cc1cc(Cl)c(S(=O)(=O)NC2CCCC2)cc1OCC(=O)NC1CCCCC1 -2.05%
CC(=O)c1cccc(N(CC(=O)Nc2ccc(F)cc2F)S(C)(=O)=O)c1 7.3%
O=C(NNc1cccc(Cl)n1)Nc1cccc(C(F)(F)F)c1 2.4%
Cc1cc(C)cc(NC(=O)CSc2nnc(-c3ccccc3C)o2)c1 27.4%
COc1cc(NC(=O)c2cccc(Cl)c2)ccc1NC(=O)c1cccs1 2.27%
Cc1ccsc1C(=O)C1CCCN(Cc2cn(C)nc2-c2ccccc2)C1 (stereo not drawn) -6.7%
Cc1cc(C)c(C#N)c(Oc2ccc(O)cc2)n1 0.3%
Cc1cc(C)c(C#N)c(Oc2ccc(F)cc2)n1 18.6%
